# Measurements: ChEMBL document CHEMBL3988442, “University of Dundee, Small-Polar-MMV Screening Library” (2021)
# Among all 66,000 compounds or so, about 960 (1.5%) showed an effect of 50% or more. The full list was thinned out, with strong results kept by preference.
# Test system: Trypanosoma brucei
# Test: Trypanosoma brucei 72 hour study
# Type: functional, organism-based
# Parameters: scale not given: in the data most compounds retested in dose-response had high values
smiles,measurement,setting,value
CCn1cc(-c2c(C)c(C3CCOC(C)(C)C3)nc(N)c2C#N)cn1 (centres undefined),Percent Effect,"30 µM, 30.03 µM",-13.96%
Cc1ccc(C(=O)N2CCC3(CC2)CCN(Cc2ccccn2)C3=O)o1.O=C(O)C(F)(F)F,Percent Effect,"30 µM, 30.03 µM",-16.24%
CCOCC(=O)N1CCOCC2(CCN(c3ncccn3)C2)C1.O=C(O)C(F)(F)F (centres undefined),Percent Effect,"30.3 µM, […]",-43.52%
Cc1cc(NC(=O)N(CCO)Cc2ccsc2)no1,Percent Effect,"30.3 µM, […]",3.821%
Cc1nc(CN2CC[C@@H]3O[C@@H](C(=O)N4CCOCC4)C[C@@H]32)cs1.O=C(O)C(F)(F)F,Percent Effect,"30.3 µM, […]",-22.53%
CN(CCOc1cccc(S(C)(=O)=O)c1)c1ccccc1,Percent Effect,"30 µM, 30.03 µM",-2.31%
CCCOc1ccccc1CCCNc1ncnc2oc(C)nc12,Percent Effect,"30.3 µM, […]",99.92%
CCC(CNc1ncnc2oc(C)nc12)Cc1ccccc1 (centres undefined),Percent Effect,"30.3 µM, […]",10.79%
CCCOc1ccc(Cl)cc1CNc1ncnc2oc(C)nc12,Percent Effect,"30.3 µM, […]",18.57%
CC(=O)N1CCN(Cc2ccsc2)CC2(CC(=O)N(C)C2)C1.O=C(O)C(F)(F)F (centres undefined),Percent Effect,"30.3 µM, […]",-65.69%
O=C(c1cc(Cl)c[nH]c1=O)N1C[C@@H]2CC[C@H](C1)N(Cc1ccccc1)C2,Percent Effect,"30 µM, 30.03 µM",-61.83%
CC(=O)N1N=C(COc2ccc(Cl)cc2)OC1c1ccccc1 (centres undefined),Percent Effect,"30 µM, 30.03 µM",-14.14%
CC(C)c1cc(NC(=O)c2ccc([S+]([O-])C(C)C)cc2)[nH]n1 (centres undefined),Percent Effect,"30.3 µM, […]",80.42%
same,Percent Effect,"10 mM, 10 mM as filed; unlikely as a test dose",77.43%
Cc1ccc(C(=O)Nc2cc(C(C)C)n[nH]2)cn1,Percent Effect,"30 µM, 30.03 µM",54.96%
CC(C)c1cc(NC(=O)Cn2cnc3ccccc3c2=O)[nH]n1,Percent Effect,"30 µM, 30.03 µM",1.416%
CC(C)c1cc(NC(=O)c2cccnc2)[nH]n1,Percent Effect,"30.3 µM, […]",11.06%
same,Percent Effect,"10 mM, 10 mM as filed; unlikely as a test dose",-25.28%
CC(C)c1cc(NC(=O)c2ccc(NC3CC3)nc2)[nH]n1,Percent Effect,"30 µM, 30.03 µM",40.22%
CC(C)c1cc(NC(=O)c2ccc(C(=O)NC(C)(C)C)cc2)[nH]n1,Percent Effect,"30 µM, 30.03 µM",33.13%
Cc1ccc(CC(=O)Nc2cc(C(C)C)n[nH]2)cn1,Percent Effect,"30.3 µM, […]",101.5%
same,Percent Effect,"10 mM, 10 mM as filed; unlikely as a test dose",101.9%
CC(C)c1cc(NC(=O)c2ccncc2)[nH]n1,Percent Effect,"30.3 µM, […]",16.87%
same,Percent Effect,"10 mM, 10 mM as filed; unlikely as a test dose",-12.06%
Cc1ccc(CC(=O)NCC(O)c2cc(Cl)cc(Cl)c2)cn1 (centres undefined),Percent Effect,"30 µM, 30.03 µM",-24.81%
NCc1cnn(-c2ccccc2C(=O)NCc2ccccn2)c1,Percent Effect,"30.3 µM, […]",5.478%
O=C(O)C(F)(F)F.O=C1CC2(CCN(Cc3ccco3)C2)CN1c1ccc2c(c1)OCO2 (centres undefined),Percent Effect,"30 µM, 30.03 µM",43.65%
CN(C)C(=O)CN1C(=O)CCC12CCN(Cc1cccn1C)CC2.O=C(O)C(F)(F)F,Percent Effect,"30.3 µM, […]",-2.653%
COc1ccc([C@@H]2CN(C(=O)CCC(F)(F)F)C[C@H]2NC(C)=O)cc1,Percent Effect,"30 µM, 30.03 µM",98.96%
CCOCC(=O)N1C[C@@H](NC(C)=O)[C@H](c2ccc(OC)cc2)C1,Percent Effect,"30 µM, 30.03 µM",-1.358%
COc1ccc([C@@H]2CN(C(=O)CS(C)(=O)=O)C[C@H]2NC(C)=O)cc1,Percent Effect,"30 µM, 30.03 µM",-86.91%
COc1cccc(CN2CCCC3(CCN(C(=O)c4ccco4)C3)C2)c1 (centres undefined),Percent Effect,"30.3 µM, […]",7.427%
COc1cccc(CN(C)C(=O)CN2CC(n3nc(C)cc3C)C2)c1,Percent Effect,"30 µM, 30.03 µM",1.154%
Cc1cc(C)n(C2CN(CC(=O)N(C)Cc3ccsc3)C2)n1,Percent Effect,"30 µM, 30.03 µM",62.05%
Cc1cc(C)n(C2CN(CC(=O)N(C)Cc3cnn(C)c3)C2)n1,Percent Effect,"30 µM, 30.03 µM",17.09%
O=C(O)C(F)(F)F.O=C([C@H]1C[C@H]2OCC[C@H]2N(Cc2ccc(F)cc2)C1)N1CCCCO1,Percent Effect,"30.3 µM, […]",-288.9%
CCn1ccnc1CNCc1ccc(C)cc1OC(C)(C)C,Percent Effect,"30 µM, 30.03 µM",59.89%
Cc1ccc(CNCc2nccn2C)c(OC(C)(C)C)c1,Percent Effect,"30 µM, 30.03 µM",-9.651%
Cc1ccc(CNC(=O)NCc2nccn2C)c(OC(C)(C)C)c1,Percent Effect,"30 µM, 30.03 µM",-10.65%
Cl.c1nc(N2CCOCC2)ncc1-c1cncn1CCCN1CCCCC1,Percent Effect,"30.3 µM, […]",-26.24%
CCn1cc(NC(=O)NCC(O)COc2ccccc2)cn1 (centres undefined),Percent Effect,10 µM,2.207%
CN1CCCCC1c1ncc2c(n1)CCN(CCCc1ccccc1)C2 (centres undefined),Percent Effect,"30.3 µM, […]",98.5%
COc1ccc(CN2CCc3nc(C4CCCCN4C)ncc3C2)cc1 (centres undefined),Percent Effect,"30 µM, 30.03 µM",-5.648%
Cc1ncc2c(n1)CN(CCCc1ccccc1)CC2,Percent Effect,"30.3 µM, […]",13.17%
same,Percent Effect,"10 mM, 10 mM as filed; unlikely as a test dose",-28.02%
CN1CCCCC1c1ncc2c(n1)CCN(Cc1ccccc1Cl)C2 (centres undefined),Percent Effect,"30 µM, 30.03 µM",-6.551%
CN1CCCCC1c1ncc2c(n1)CCN(Cc1ccc(F)cc1)C2 (centres undefined),Percent Effect,"30.3 µM, […]",42.96%
CN1CCCCC1c1ncc2c(n1)CCN(Cc1ccc(Cl)c(F)c1)C2 (centres undefined),Percent Effect,"30.3 µM, […]",88.41%
O=C(C1CCOCC1)N1C[C@H]2CCC[C@@]2(COc2ccccn2)C1.O=C(O)C(F)(F)F,Percent Effect,"30 µM, 30.03 µM",15.32%
Cl.Cn1nc(C2CCCN(Cc3cc(F)cc(F)c3)C2)c2nccnc21 (centres undefined),Percent Effect,"30.3 µM, […]",30.77%
CNC(=O)[C@@H]1C[C@@H](N)CN1C1CCN(Cc2ccccn2)CC1,Percent Effect,"30.3 µM, […]",-17.78%
CNC(=O)[C@@H]1C[C@@H](N)CN1C1CCN(c2ccccc2F)CC1,Percent Effect,"30.3 µM, […]",11.28%
CCNC(=O)[C@@H]1C[C@H](N)CN1C1CCN(c2ccccc2OC)CC1,Percent Effect,"30.3 µM, […]",99.36%
O=C(NCCCn1nc2ccccn2c1=O)Nc1ccccc1,Percent Effect,"30.3 µM, […]",-36.69%
Cc1ccc(-n2c(C)nnc2SCC(O)COCc2ccco2)cc1 (centres undefined),Percent Effect,"30.3 µM, […]",100%
OC(COCc1ccco1)CN1CCC(Cn2cccn2)CC1 (centres undefined),Percent Effect,"30 µM, 30.03 µM",-22.56%
OC(COCc1ccco1)CSc1nnc2ccccn12 (centres undefined),Percent Effect,"30.3 µM, […]",-18.97%
N#Cc1ccc(OCC(O)CN2CCC(c3ccn[nH]3)CC2)cc1 (centres undefined),Percent Effect,10 µM,5.752%
OC(COc1ccccc1)CN1CCC(c2ccn[nH]2)CC1 (centres undefined),Percent Effect,"30 µM, 30.03 µM",-29.13%
OC(COc1ccc(F)cc1)CN1CCC(c2ccn[nH]2)CC1 (centres undefined),Percent Effect,10 µM,90.5%
CN1[C@H](Cn2cccn2)C[C@@H]2CN(Cc3cccs3)CC[C@@H]21.O=C(O)C(F)(F)F.O=C(O)C(F)(F)F.O=C(O)C(F)(F)F,Percent Effect,"30.3 µM, […]",-3.772%
CN(C)CCn1c([C@H]2CCCO2)cc2cccnc21,Percent Effect,"30.3 µM, […]",1.858%
O=C(O)C(F)(F)F.O=S(=O)(C1CC1)N1CC[C@]2(C[C@@H](Oc3ncccc3F)CO2)C1,Percent Effect,"30 µM, 30.03 µM",13.6%
Cc1cnc(N2CC[C@@H]3CN(CCC(C)C)S(=O)(=O)[C@@H]3CC2)nc1,Percent Effect,"30.3 µM, […]",13.68%
CCc1cnc(N2CC[C@@H]3CN(CCC(C)C)S(=O)(=O)[C@@H]3CC2)nc1.O=C(O)C(F)(F)F,Percent Effect,"30.3 µM, […]",50.26%
CC(C)CN1C[C@H]2CCN(c3ncccn3)CC[C@H]2S1(=O)=O.O=C(O)C(F)(F)F,Percent Effect,"30 µM, 30.03 µM",7.131%
COc1ccccc1OCCc1cc(C2CCNC2)n[nH]1.Cl.Cl (centres undefined),Percent Effect,"30.3 µM, […]",-27.23%
CC(=O)N1CCN(C)CC(COCc2ccccc2)C1 (centres undefined),Percent Effect,"30.3 µM, […]",18.55%
CC(C)(C)C(=O)N1CCC(COCc2ccccc2)C1 (centres undefined),Percent Effect,"30.3 µM, […]",100.1%
Cc1cnc(C(=O)N2CCC(COCc3ccccc3)C2)cn1 (centres undefined),Percent Effect,"30.3 µM, […]",-6.003%
Cc1nn(C)c2c(=O)n(CC(=O)NCc3ccccn3)ccc12,Percent Effect,"30 µM, 30.03 µM",-0.211%
CC(C)C(CCO)NC(=O)Nc1cc(F)ccc1-n1cccn1 (centres undefined),Percent Effect,"30.3 µM, […]",-14.63%
CC(C)C(O)CCNC(=O)Nc1cc(F)ccc1-n1cccn1 (centres undefined),Percent Effect,"30.3 µM, […]",88.94%
C[S+]([O-])CCNC(=O)Nc1cc(F)ccc1-n1cccn1 (centres undefined),Percent Effect,"30.3 µM, […]",-162.3%
CN(CCO)C[C@@H]1CN(C2CCN(c3ccccc3Cl)CC2)C[C@@H]1CO,Percent Effect,"30 µM, 30.03 µM",13.3%
CC1CN(Cc2cccc(C#N)c2)CCN1c1ccc2nncn2n1 (centres undefined),Percent Effect,"30 µM, 30.03 µM",-20.22%
CC1CN(Cc2cccnc2)CCN1c1ccc2nncn2n1 (centres undefined),Percent Effect,"30.3 µM, […]",7.126%
same,Percent Effect,"10 mM, 10 mM as filed; unlikely as a test dose",-16.61%
CC1CN(CC(=O)NC2CCCC2)CCN1c1ccc2nncn2n1 (centres undefined),Percent Effect,"30 µM, 30.03 µM",-13.42%
COc1cccc(CN2CCN(c3ccc4nncn4n3)C(C)C2)c1 (centres undefined),Percent Effect,"30 µM, 30.03 µM",97.2%
CC1CN(CC2CCCC2)CCN1c1ccc2nncn2n1 (centres undefined),Percent Effect,"30 µM, 30.03 µM",98.48%
CC1CN(CC2CCCCC2)CCN1c1ccc2nncn2n1 (centres undefined),Percent Effect,"30 µM, 30.03 µM",-45.41%
CC(C)(C)c1nc(CNC(=O)N2CCc3ccccc3C2CO)no1 (centres undefined),Percent Effect,"30.3 µM, […]",6.013%
Cc1cc(C(=O)N2CCOC(c3nc(C(C)C)n[nH]3)C2)c(C)s1 (centres undefined),Percent Effect,"30.3 µM, […]",17.14%
CC(C)(CO)Nc1cc(-c2cn[nH]c2)ncn1.Cl,Percent Effect,"30.3 µM, […]",-11.12%
Cc1cc(-c2cnc(N3CCCC(C)C3)nc2-c2cccnc2C)on1.Cl (centres undefined),Percent Effect,"30.3 µM, […]",58.57%
Cc1cc(-c2cnc(N3CCOCC3)nc2-c2cccnc2C)on1,Percent Effect,"30.3 µM, […]",-10.3%
Cc1cc(-c2cnc(N3CCC(O)CC3)nc2-c2cccnc2C)on1,Percent Effect,"30.3 µM, […]",-31.41%
Cc1cc(-c2cnc(N3CCCCCC3)nc2-c2cccnc2C)on1,Percent Effect,"30.3 µM, […]",55.42%
Cc1cc(-c2cnc(N3CCCC(C)C3)nc2C(C)C)on1 (centres undefined),Percent Effect,"30.3 µM, […]",-16.22%
Cc1cc(-c2cnc(N3CCNC(=O)C3)nc2-c2cccnc2C)on1,Percent Effect,"30 µM, 30.03 µM",16.74%
Cc1ccc(-c2ccnc(NC(c3ncccc3C)C3CC3)n2)c(C)n1 (centres undefined),Percent Effect,"30 µM, 30.03 µM",-69.26%
CC(=O)N1CCO[C@@H]2CN(Cc3ccccc3F)C[C@@H]2C1.O=C(O)C(F)(F)F,Percent Effect,"30.3 µM, […]",-73.74%
O=C1OCCN1CC(=O)N1C[C@H]2CC[C@@H]1CN(Cc1cscn1)C2,Percent Effect,"30 µM, 30.03 µM",-38.65%
CNc1ccc(C(=O)N(C)Cc2ccc3ccccc3n2)cn1,Percent Effect,"30.3 µM, […]",5.672%
Cn1ccnc1C(=O)N1CCC2(CC1)CC(Oc1cccnc1)CO2.O=C(O)C(F)(F)F (centres undefined),Percent Effect,"30 µM, 30.03 µM",24.28%
COc1ncccc1C(=O)N1CCC2(CC1)CC(OC)CO2.O=C(O)C(F)(F)F (centres undefined),Percent Effect,"30.3 µM, […]",-51.01%
COc1ncccc1C(=O)N1CC[C@]2(C[C@@H](Oc3cccnc3)CO2)C1.O=C(O)C(F)(F)F.O=C(O)C(F)(F)F,Percent Effect,"30 µM, 30.03 µM",55.04%
Cn1ccc(C(=O)NC2CCC23CCN(CC2CCOCC2)CC3)c1.O=C(O)C(F)(F)F (centres undefined),Percent Effect,"30 µM, 30.03 µM",-17.43%
